Inconclusive results are not listed. Calls of active or inactive are those of the source. The calls were made as follows, unless noted: active = hit-call score of the fitted dose curve at least 0.9, where 1 is the maximum; inactive = score below 0.9.

The text below walks through data of PubChem BioAssay (EPA / NIEHS).

Assay [1] in a line: CCTE_Shafer_MEA_acute_spike_number: CCTE's Neural Acute Assay for Total Number of Spikes, Shafer Lab (AID 2284008).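 As to AC50: curve fitted for decrease in spike count so AC50 reflects inhibitors.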 The gist of the method: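 Rat primary cortical neurons on 48-well MEA plates, DIV 13 or 15, at 37 C. 40 min baseline then 40 min with compound (0.03-40 uM); spikes detected at 8x rms noise, expressed as percent change from baseline.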
The nature of assay [2]: CCTE_Shafer_MEA_acute_firing_rate_mean: CCTE's Neural Acute Assay for Mean Firing Rate, Shafer Lab (AID 2284009).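 Also: analyzed for loss of signal so actives lower firing rate relative to DMSO.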 The gist of the method: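 Percent change in well-mean firing rate was derived from extracellular spikes detected at 8x rms noise (300-5000 Hz band-pass) before and after a 40-min compound exposure. Cultures were primary rat cortical neurons, tested at 0.03-40 uM.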

Assay [3] in a line: CCTE_Harrill_HTTr_Viability_MCF7: CCTE's 6-hour Cell Viability Assessment for the High-Throughput Transcriptomics (HTTr) Platform, in MCF-7 cells cultured in DMEM + 10% fetal bovine serum, Harrill Lab (AID 2284010). An outline of the steps: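 Cells were dosed with chemicals in an eight-point dilution series, imaged 6 hours later for propidium iodide uptake, and the endpoint was analyzed by bidirectional fitting against DMSO as negative control.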

Assay [4] is described as follows: CCTE_Harrill_HTTr_Apoptosis_MCF7: CCTE's 6-hour Apoptosis Assessment for the High-Throughput Transcriptomics (HTTr) Platform, in MCF-7 cells cultured in DMEM + 10% fetal bovine serum, Harrill Lab (AID 2284011). The gist of the method:
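MCF-7 cells in DMEM + 10% FBS exposed 6 h to chemicals over an eight-point dilution series. Caspase-3/7 activation imaged by high-content CellEvent Green staining; fitted bidirectionally versus DMSO.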

The nature of assay [5]: CCTE_Harrill_HTTr_CellCount_MCF7: CCTE's Cell Proliferation Assessment for the High-Throughput Transcriptomics (HTTr) Platform, Harrill Lab (AID 2284012; active = hit-call score of the fitted dose curve at least 0.9, where 1 is the maximum;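 also: cells exposed to compound for six hours; intended direction is loss of nuclei count meaning fewer cells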). The gist of the method: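 Chemicals in eight-point dilution series are added to MCF-7 cells for six hours, nuclei are stained with Hoechst and imaged, and per-well nuclei counts are fitted in both directions relative to DMSO controls.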

Assay [6] is described as follows: CCTE_Shafer_MEA_acute_burst_number: CCTE's Neural Acute Assay for Single-Electrode Bursts, Shafer Lab (AID 2284013). An outline of the steps: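 Spontaneous network activity of primary rat cortical neurons was recorded extracellularly on microelectrode arrays at 37 C, with 40-min periods before and during exposure to 0.03-40 uM compound on DIV 13 or 15.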
Assay [7] is described as follows: CCTE_Shafer_MEA_acute_burst_duration_mean: CCTE's Neural Acute Assay for Mean Burst Duration, Shafer Lab (AID 2284014).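 Also: hits are decreases in mean burst duration relative to DMSO controls.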 An outline of the steps: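 Read-out is the per-well percent change in mean burst duration (first to last spike within a single-electrode burst) between 40-min recordings before and after compound. Cultures were primary rat cortical neurons on MEAs, dosed at 0.03-40 uM on DIV 13 or 15.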

Assay [8] can be described thus: CCTE_Shafer_MEA_acute_per_burst_spike_number_mean: CCTE's Neural Acute Assay for Average Number of Spikes Per Burst, Shafer Lab (AID 2284015).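 Also: hits are decreases in mean spikes per burst versus baseline.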 An outline of the steps: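 Rat primary cortical neurons on 48-well MEAs (DIV 13 or 15) were treated with 0.03-40 uM compound at 37 C. Mean spikes per burst over 40 min were recorded before and after exposure and expressed as percent change from baseline, relative to DMSO.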

Assay [9] can be described thus: CCTE_Shafer_MEA_acute_interburst_interval_mean: CCTE's Neural Acute Assay for Mean Interburst Interval, Shafer Lab (AID 2284016).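 Also: percent change of mean interburst interval versus each well's own pre-dose baseline; curves fitted for decrease in interburst interval relative to DMSO.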 An outline of the steps:
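Rat primary cortical neurons on 48-well MEAs at DIV 13 or 15 were exposed acutely to 0.03-40 uM. Spikes detected at 8x rms noise, 37 C. Mean interburst interval from 40 min recordings expressed as percent change from 40 min pre-treatment baseline.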

Assay [10] can be described thus: CCTE_Shafer_MEA_acute_burst_percentage_std: CCTE's Neural Acute Assay for Standard Deviation of Burst Percentage, Shafer Lab (AID 2284018).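 Also: fitted in the negative direction so actives lower burst percentage SD.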 The gist of the method: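 Value is percent change from baseline in the across-electrode SD of spikes-in-bursts percentage, wells with >/= 10 active electrodes. Acute 40-min exposure to 0.03-40 uM on DIV 13 or 15 rat cortical cultures, recorded at 37 C after 40-min baseline.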

A short description of assay [11]: CCTE_Shafer_MEA_acute_per_network_burst_spike_number_mean: CCTE's Neural Acute Assay for Average Number of Spikes in a Network Burst, Shafer Lab (AID 2284019).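 As to AC50: curve fitted for loss of signal so actives reduce spikes per network burst.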 The gist of the method:
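Read-out is mean spike count per network burst, taken as percent change between a 40-min pre-exposure and a 40-min post-exposure recording per well. Rat primary cortical neurons on MEAs at 37 C, DIV 13 or 15; compounds at 0.03-40 uM.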

A short description of assay [12]: CCTE_Shafer_MEA_acute_per_network_burst_spike_number_std: CCTE's Neural Acute Assay for Standard Deviation of Number of Spikes in a Network Burst, Shafer Lab (AID 2284020).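 Also: fitted for decrease in spike-number SD versus DMSO so actives lower it.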 The gist of the method: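 Spontaneous network activity of primary rat cortical neurons is recorded extracellularly before and after a 40-min compound exposure (0.03-40 uM) at 37 C. The endpoint is the well's percent change in burst spike-number SD.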

Assay [13] in a line: CCTE_Shafer_MEA_acute_per_network_burst_electrodes_number_mean: CCTE's Neural Acute Assay for Mean Number of Electrodes in a Network Burst, Shafer Lab (AID 2284021).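 Also: curves fitted for decreases only so hits reduce electrodes per burst.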 An outline of the steps:
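Rat primary cortical neurons on 48-well MEAs, DIV 13 or 15, were treated at 0.03-40 uM. Spikes were detected at 8x rms noise and recorded at 37 C. The mean electrodes per network burst in a 40 min exposure recording was expressed as percent change from a 40 min baseline.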

A short description of assay [14]: CCTE_Shafer_MEA_acute_network_burst_percentage: CCTE's Neural Acute Assay for Percentage of Network Bursts, Shafer Lab (AID 2284022).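 Also: curves fitted for loss so actives lower network burst percentage.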 The gist of the method:
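Rat primary cortical neuron networks on 48-well MEA plates, DIV 13 or 15, treated acutely with compound (0.03-40 uM, at least three wells). Percent of spikes within network bursts compared between 40-min recordings before and during exposure at 37 C, expressed as percent change.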

Assay [15] is described as follows: CCTE_Shafer_MEA_acute_cross_correlation_area: CCTE's Neural Acute Assay for Area of Cross Correlation, Shafer Lab (AID 2284024).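 Also: curves fitted for loss of cross-correlation area so actives lower synchrony.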 The gist of the method:
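Rat primary cortical neurons on 48-well MEA, DIV 13 or 15; compounds 0.03-40 uM. Baseline and post-exposure 40 min recordings at 37 C; percent change in area under pooled inter-electrode cross-correlation near zero lag, relative to DMSO.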

Assay [16] is described as follows: CCTE_Shafer_MEA_acute_cross_correlation_HWHM: CCTE's Neural Acute Assay for Cross Correlation at Half Width at Half Maximum, Shafer Lab (AID 2284026).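 Also: hits are a decrease in cross-correlogram half width relative to DMSO.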 An outline of the steps: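 Rat primary cortical neurons on 48-well MEA plates; 40-min baseline and 40-min post-exposure recordings at 37 C on DIV 13 or 15, compounds 0.03-40 uM. Spikes detected at 8x rms noise; percent change in cross-correlogram HWHM per well vs baseline.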

Assay [17] can be described thus: CCTE_Shafer_MEA_acute_burst_percentage_mean: CCTE's Neural Acute Assay for Percentage of Spikes in a Burst, Shafer Lab (AID 2284017).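 As to AC50: curve fitted for loss of signal so potency reflects decreased burst percentage.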 The gist of the method: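 Primary rat cortical neurons on 48-well MEA plates, treated on DIV 13 or 15 at 0.03-40 uM. Spikes detected at 8x rms noise at 37C; percent change from 40-min baseline to 40-min post-dose recording, fitted versus DMSO.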

A short description of assay [18]: CCTE_Simmons_MITO_max_resp_rate: CCTE's HepG2 Seahorse XF Respirometric Screening Assay at Maximal Respiratory State [uncoupled], Simmons Lab (AID 2284002). The conditions noted are these: actives raise or lower the signal. The gist of the method: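 HepG2 oxygen consumption measured on Seahorse XF after FCCP uncoupling, following test compound injection; 7 concentrations from 125 nM to 100 uM final. Readings every 6 min over 72 min, three biological replicates; bidirectional fit versus DMSO.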

Assay [19] can be described thus: CCTE_Simmons_MITO_inhib_resp_rate: CCTE's HepG2 Seahorse XF Respirometric Screening Assay at Inhibited Respiratory State [full ETC block], Simmons Lab (AID 2284006). Particulars: actives raise or lower the signal. The gist of the method:
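Compound injected onto HepG2 cells (125 nM–100 uM final, 7 points); FCCP then rotenone/antimycin A added. Oxygen consumption read every 6 min (3 min mix, 3 min measure) for 72 min. Inhibited-state OCR fitted against DMSO.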

Assay [20] is described as follows: CCTE_Simmons_MITO_viability: CellTiter-Glo Viability Assessment for CCTE's HepG2 Seahorse XF Respirometric Screening Assay [post-hoc], Simmons Lab (AID 2284007; active = hit-call score of the fitted dose curve at least 0.9, where 1 is the maximum). The gist of the method:
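After the Seahorse oxygen-consumption sequence (basal, FCCP, rotenone/antimycin A; 72 min total), HepG2 viability was scored as ATP content by bioluminescence. Chemicals ran at seven concentrations up to 100 uM final for 90 min.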
(In general: Cellular ATP, detected with luciferase, serves as a proxy for viable cell number.)

As usually defined, the AC50 is the concentration giving half of the maximal activity seen. On to `c1ccc(NNc2ccccc2)cc1`, for which the result in assay [1], in assay [2], in [3], in assay [4], in assay [5] and in [6] was inactive. The call in assay [7], in assay [9], in assay [10], in [11], in assay [12] and in assay [13] was inactive. Besides, the compound was called inactive in assay [14] and in assay [15]. Also, the values for the half-maximal activity concentration (AC50) in assay [8] and in assay [16] were 20 µM (active) and 29.7 µM (active), respectively.

Turning to `N#CC(Br)Br`, the result in assay [1], in [2], in assay [3], in assay [4], in assay [5] and in [6] was inactive. Further, the outcome in [7], in assay [8], in assay [9], in assay [17], in [10] and in assay [11] was inactive. Besides, the compound was called inactive in assay [12], in [13], in assay [14], in assay [15] and in [16].

On to `Cc1ccc(N)c(N)c1`, for which the call in assay [1], in [2], in [3], in [4], in [5] and in [6] was inactive. The call in assay [7], in assay [8], in [9], in assay [10], in [11] and in assay [12] was inactive. Moreover, the call in assay [13], in assay [15] and in [16] was inactive. Further, the concentration at half-maximal activity (AC50) in [17] was 20 µM (active); in assay [14], 9.87 µM (active).

As for `O=C(Oc1ccc(Br)cc1)N1CCN2CCC1CC2`, the compound was called inactive in assay [1], in assay [2], in [3], in assay [4], in [6] and in assay [7]. Further, the compound was classed as inactive in assay [8], in assay [9], in assay [17], in [10], in assay [12] and in assay [13]. Also, the compound was called inactive in assay [14], in assay [15] and in [16]. For the same compound, the AC50 in [11] was 20 µM (active).

As to `ClC1=C(Cl)[C@]2(Cl)[C@H]3[C@H]([C@@H]4C=C[C@H]3C4)[C@@]1(Cl)C2(Cl)Cl`, the compound was classed as inactive in assay [1], in assay [2], in assay [3], in assay [4], in [5] and in assay [6]. Besides, the compound was called inactive in assay [7], in assay [8], in [9], in assay [17], in [10] and in assay [11]. Moreover, the compound was classed as inactive in assay [12], in assay [13], in [14], in [15] and in [16].

As for `Clc1ccc(C(c2ccc(Cl)cc2)C(Cl)(Cl)Cl)cc1`, the call in [1], in [2], in assay [3], in assay [4], in assay [5] and in [6] was inactive. Moreover, the compound was classed as inactive in [7], in [8], in [9], in assay [11], in assay [12] and in assay [15]. In addition, the compound was called inactive in assay [16]. For the same compound, the AC50 in assay [17] was 11.4 µM (active); in assay [10] it was 5.34 µM (active); in assay [13], 4.35 µM (active); in [14], 4.24 µM (active).

With `CC(C)COC(=O)c1ccccc1C(=O)OCC(C)C`, the AC50 in assay [18] is 50 µM (active); in assay [1], 7.13 µM (active); in assay [2], 7.16 µM (active); in assay [7] it was 20 µM (active); in [8], 6.45 µM (active); in assay [17], 9.02 µM (active). Besides, the AC50 in [11] is 6.67 µM (active); in assay [12], 8.5 µM (active); in [16], 5.62 µM (active). Moreover, the compound was classed as inactive in assay [19], in assay [20], in assay [3], in assay [4], in assay [5] and in assay [6]. The result in [9], in assay [10], in assay [13], in [14] and in assay [15] was inactive.

For the compound `CC(C)(O)c1cnn2c(-c3ccc(F)c(-c4c(F)cccc4C#N)c3)cnc2n1`, the AC50 is 0.713 µM (active) in assay [1]; 0.789 µM (active) in [2]; 1.18 µM (active) in assay [6]; 20 µM (active) in assay [17]; 3.97 µM (active) in assay [12]; 20 µM (active) in assay [13]. The values for the AC50 in assay [14] and in assay [16] were 30.8 µM (active) and 3.97 µM (active), respectively. Moreover, the result in assay [3], in [4], in assay [5], in assay [7], in assay [8] and in assay [9] was inactive. Besides, the outcome in assay [10], in assay [11] and in assay [15] was inactive.

Turning to `O=P(OCCCl)(OCCCl)OCCCl`, the compound was classed as inactive in [1], in [2], in [3], in assay [4], in assay [5] and in assay [6]. In addition, the compound was classed as inactive in assay [7], in [8], in assay [9], in assay [17], in [10] and in assay [11]. For the same compound, the result in assay [12], in assay [13], in assay [14], in assay [15] and in assay [16] was inactive.

For `Nc1ccc(N=Nc2ccccc2)cc1`, the result in assay [18], in assay [19], in assay [20], in [3], in assay [4] and in assay [5] was inactive.
